Measurements as given in PubChem BioAssay (NCATS).
Values without a mark were called inactive. Inconclusive results are not listed. Activity calls are given as the source filed them. Unless noted, calls follow the shape of the dose curve; as a rule, active = well fitted curve in either direction with a large enough effect (not every such curve was filed as active); inconclusive = small, poorly fitted or top-dose-only effect, or another doubt; inactive = flat fitted curve, though single readings scatter.

Legend:
[1] = biological target: Lysosomal acid glucosylceramidase (Homo sapiens) (UniProt P04062); experiment: Glucocerebrosidase-p2 (AID 348; in the data active = potency below about 10 µM; also: potency is read from the fitted curve at half-maximal effect); conditions: purified GBA, blue fluorogenic substrate, 40 min
Sequence of Lysosomal acid glucosylceramidase (Homo sapiens) (P04062 whole entry, looked up): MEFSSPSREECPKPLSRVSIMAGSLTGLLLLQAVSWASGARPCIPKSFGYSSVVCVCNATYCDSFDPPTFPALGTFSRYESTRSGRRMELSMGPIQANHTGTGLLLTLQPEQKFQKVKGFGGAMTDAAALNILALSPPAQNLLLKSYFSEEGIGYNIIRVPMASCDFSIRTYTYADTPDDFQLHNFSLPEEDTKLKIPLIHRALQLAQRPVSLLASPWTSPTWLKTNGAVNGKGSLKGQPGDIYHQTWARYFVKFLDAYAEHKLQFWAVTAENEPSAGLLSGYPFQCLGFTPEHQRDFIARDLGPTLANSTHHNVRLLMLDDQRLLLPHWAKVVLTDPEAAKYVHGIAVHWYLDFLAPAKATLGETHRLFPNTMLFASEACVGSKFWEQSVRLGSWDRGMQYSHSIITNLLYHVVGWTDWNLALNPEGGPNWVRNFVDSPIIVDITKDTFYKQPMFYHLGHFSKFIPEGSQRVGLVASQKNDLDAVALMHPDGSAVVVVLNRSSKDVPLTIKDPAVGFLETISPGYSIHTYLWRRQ
In short: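 Compounds titrated from 0.6 nM upwards against 0.2 nM enzyme in pH 5.9 citric acid/KH2PO4, taurocholate, tween-20; blue fluorogenic substrate 80 uM, 40 min room temperature, stopped and read Ex 365/Em 440 for AC50.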

[2] = AP1 Signaling Pathway (AID 357); conditions: ME-180 AP-1-bla reporter, EGF-induced, beta-lactamase ratio, 5 h; at 7.69 µM (top of the series) unless noted;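 also: ME-180 reporter cells stimulated with EGF at its EC50 level; % is scaled to controls: 0 for no effect and ±100 for the full control effect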
In short: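 A ratiometric CCF4 readout (405 nm excitation; 460 and 530 nm emission) quantified AP-1-driven beta-lactamase in ME-180 cells after 5 h with compound and EC50 EGF; AC50 values were derived for activators and inhibitors.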

[3] = biological target: Cytochrome P450 1A2 (Homo sapiens) (UniProt P05177); experiment: p450-cyp1a2 (AID 410; calls by dose curve; also: potency is read from the fitted curve at half-maximal effect;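 as to activity change, negative = inhibition: -100% = full effect of reference inhibitor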); conditions: recombinant CYP1A2, luciferin-ME demethylation, luminescence; series mostly up to 11.4 µM
Sequence of Cytochrome P450 1A2 (Homo sapiens) (P05177 whole entry, looked up): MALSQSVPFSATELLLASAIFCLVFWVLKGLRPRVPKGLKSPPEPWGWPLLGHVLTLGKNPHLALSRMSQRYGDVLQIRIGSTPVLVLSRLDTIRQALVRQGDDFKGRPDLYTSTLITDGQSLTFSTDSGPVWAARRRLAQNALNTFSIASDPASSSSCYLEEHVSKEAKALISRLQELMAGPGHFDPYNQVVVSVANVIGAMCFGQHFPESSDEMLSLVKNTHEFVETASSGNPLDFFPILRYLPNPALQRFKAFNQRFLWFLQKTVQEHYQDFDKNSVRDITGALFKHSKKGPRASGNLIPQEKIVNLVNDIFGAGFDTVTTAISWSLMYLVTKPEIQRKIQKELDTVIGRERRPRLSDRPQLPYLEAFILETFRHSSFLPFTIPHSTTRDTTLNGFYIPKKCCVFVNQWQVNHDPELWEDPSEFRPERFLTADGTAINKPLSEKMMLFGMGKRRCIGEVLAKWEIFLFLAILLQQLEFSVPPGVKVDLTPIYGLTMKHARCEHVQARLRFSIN
In short: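 Inhibition was calculated relative to 57 uM furafylline (full inhibition). The reaction used human CYP1A2 at 20nM with Luciferin-ME at its Km, 100uM, driven by an NADPH-regenerating system for 60 min at room temperature.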

[4] = NFAT Signaling Pathway (AID 444); conditions: Jurkat NFAT-bla M1, carbachol, beta-lactamase ratio, 5 h; at 7.69 µM (top of the series) unless noted;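 also: carbachol stimulus at about its EC50 of 1 µM final; % is scaled to controls: 0 for no effect and ±100 for the full control effect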
In short: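 Jurkat cells with NFAT-driven β-lactamase reporter and co-expressed M1 receptor, stimulated with carbachol (final 1 uM, ~EC50), compound titration, 5 h at 37 °C. CCF4 loaded 1 h at RT; 460/530 nm ratio gave %activity and AC50.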

[5] = Stat Signaling Pathway (AID 446); conditions: ME-180 SIE beta-lactamase reporter, IL-6 stimulated, 5 h; at 7.69 µM (top of the series) unless noted;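 also: ME-180 cervical cancer cells given 40 pM IL-6 alongside compound; SIE-controlled beta-lactamase reporter measured as 460/530 nm FRET emission ratio; % is scaled to controls: 0 for no effect and ±100 for the full control effect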
In short: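 ME-180 cells carrying a SIE-driven beta-lactamase reporter are stimulated with 40 pM IL-6 for 5 h at 37C in the presence of compound. The 460/530 nm FRET substrate ratio is read after 2.5 h at RT. Data are normalised to 300 pM IL-6 and to 125 nM JAK inhibitor controls.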

[6] = biological target: Glucocorticoid receptor (Homo sapiens) (UniProt P04150); experiment: GR-GFP Redistribution (AID 450;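 active = compounds whose dose series gives a full or clear partial fitted curve of increased nuclear translocation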; also: potency is read from the fitted curve at half-maximal effect); conditions: U2OS GR-GFP nuclear translocation, laser cytometry, 2 h
Sequence of Glucocorticoid receptor (Homo sapiens) (P04150 whole entry, looked up, the tested form may be a part): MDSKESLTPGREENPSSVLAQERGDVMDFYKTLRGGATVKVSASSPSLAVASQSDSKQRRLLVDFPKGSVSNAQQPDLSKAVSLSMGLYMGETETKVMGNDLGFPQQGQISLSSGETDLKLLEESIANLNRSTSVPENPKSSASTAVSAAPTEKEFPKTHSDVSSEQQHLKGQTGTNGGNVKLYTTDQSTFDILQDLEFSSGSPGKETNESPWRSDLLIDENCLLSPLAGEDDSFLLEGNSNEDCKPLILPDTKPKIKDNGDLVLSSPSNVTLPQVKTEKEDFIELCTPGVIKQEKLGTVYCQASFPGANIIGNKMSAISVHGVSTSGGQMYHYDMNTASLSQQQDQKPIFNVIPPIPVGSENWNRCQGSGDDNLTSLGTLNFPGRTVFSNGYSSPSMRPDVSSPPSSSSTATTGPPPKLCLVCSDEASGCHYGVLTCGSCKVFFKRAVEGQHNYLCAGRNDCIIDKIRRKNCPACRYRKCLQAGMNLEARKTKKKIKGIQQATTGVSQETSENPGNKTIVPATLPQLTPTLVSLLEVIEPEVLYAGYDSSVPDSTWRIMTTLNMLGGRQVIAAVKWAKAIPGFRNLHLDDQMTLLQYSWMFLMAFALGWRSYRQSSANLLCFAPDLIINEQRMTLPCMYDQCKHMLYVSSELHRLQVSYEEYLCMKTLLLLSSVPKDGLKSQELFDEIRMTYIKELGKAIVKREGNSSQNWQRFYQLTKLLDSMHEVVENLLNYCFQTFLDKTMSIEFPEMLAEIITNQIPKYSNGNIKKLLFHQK

[7] = biological target: Glucocorticoid receptor (Homo sapiens) (UniProt P04150); experiment: GR-EFC Redistribution (AID 451; calls by dose curve; also: potency is read from the fitted curve at half-maximal effect); conditions: CHO-K1 GR-EFC translocation, beta-gal luminescence, 2 h
In short: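 CHO-K1 cells expressing nuclear EA and GR-ED fragments of b-gal; compounds titrated up to 46 uM final, 2 h at 37 C. GR nuclear translocation read as complemented b-gal luminescence after 1 h RT detection.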

[8] = biological target: Mitogen-activated protein kinase 10 (Mus musculus) (UniProt Q61831); experiment: JNK3 AlphaScreen Assay (AID 530); conditions: JNK3 lysate, c-Jun phosphorylation; series mostly up to 11.4 µM;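 also: kinase came from lysate of stimulated human HepG2 cells; signal reports phosphorylation of biotinylated GST-cJun 1-79 at Ser73 with 10 µM ATP; % is scaled to controls: 0 for no effect and ±100 for the full control effect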
In short: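 qHTS format: compounds tested as titrations against IL-1beta/TNF-alpha-activated HepG2 lysate JNK3 with biotin-GST-cJun substrate and 10 uM ATP at room temperature. Loss of anti-phospho-cJun AlphaScreen signal indicates inhibition.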

[9] = biological target: 3',5'-cyclic-AMP phosphodiesterase 4B (Homo sapiens) (UniProt Q07343); experiment: qHTS Assay for Inhibitors of PDE-IV (AID 607; active = well fitted activation curve with a large enough effect in the main read-out, with a control signal flat, not every such curve was filed as active; also: % of control where 0% means no effect); conditions: HEK293 ACTOne CNG channel cells, membrane potential fluorescence; series mostly up to 22.9 µM
Sequence of 3',5'-cyclic-AMP phosphodiesterase 4B (Homo sapiens) (Q07343 whole entry, looked up): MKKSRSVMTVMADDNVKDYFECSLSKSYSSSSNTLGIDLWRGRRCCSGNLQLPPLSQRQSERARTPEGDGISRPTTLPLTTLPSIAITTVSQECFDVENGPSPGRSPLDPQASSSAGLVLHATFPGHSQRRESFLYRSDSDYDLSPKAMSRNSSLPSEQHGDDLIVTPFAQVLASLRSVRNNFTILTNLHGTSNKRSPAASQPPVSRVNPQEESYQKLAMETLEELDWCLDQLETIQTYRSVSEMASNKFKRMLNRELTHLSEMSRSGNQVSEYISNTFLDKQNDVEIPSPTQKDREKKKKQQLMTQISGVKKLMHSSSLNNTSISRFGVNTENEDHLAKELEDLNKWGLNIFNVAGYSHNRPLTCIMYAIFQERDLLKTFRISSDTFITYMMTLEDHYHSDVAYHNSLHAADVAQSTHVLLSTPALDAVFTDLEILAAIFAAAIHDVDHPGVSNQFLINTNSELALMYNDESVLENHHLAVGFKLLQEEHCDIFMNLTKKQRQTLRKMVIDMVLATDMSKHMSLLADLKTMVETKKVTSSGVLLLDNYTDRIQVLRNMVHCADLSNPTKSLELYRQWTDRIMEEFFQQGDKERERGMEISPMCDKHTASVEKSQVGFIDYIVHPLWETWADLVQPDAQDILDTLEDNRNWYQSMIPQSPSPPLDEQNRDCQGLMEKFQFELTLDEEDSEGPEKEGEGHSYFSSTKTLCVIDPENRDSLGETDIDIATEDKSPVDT
In short: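 HEK293 ACTOne cells with CNG channel (1000/well), endogenous PDE4; membrane potential dye, compounds up to 22.9 uM final. Fluorescence Ex 535/Em 590; RO 20-1724 (100 uM final) as reference.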

[10] = biological target: Cytochrome P450 2D6 (Homo sapiens) (UniProt P10635); experiment: qHTS Assay for Inhibitors and Substrates of Cytochrome P450 2D6 (AID 891; active = well fitted inhibition curve with a large enough effect; also: nearly all actives have a fitted effect of over 60% in size; also: potency is read from the fitted curve at half-maximal effect); conditions: recombinant CYP2D6, luciferin-ME EGE luminescence; series mostly up to 11.4 µM
Sequence of Cytochrome P450 2D6 (Homo sapiens) (P10635 whole entry, looked up): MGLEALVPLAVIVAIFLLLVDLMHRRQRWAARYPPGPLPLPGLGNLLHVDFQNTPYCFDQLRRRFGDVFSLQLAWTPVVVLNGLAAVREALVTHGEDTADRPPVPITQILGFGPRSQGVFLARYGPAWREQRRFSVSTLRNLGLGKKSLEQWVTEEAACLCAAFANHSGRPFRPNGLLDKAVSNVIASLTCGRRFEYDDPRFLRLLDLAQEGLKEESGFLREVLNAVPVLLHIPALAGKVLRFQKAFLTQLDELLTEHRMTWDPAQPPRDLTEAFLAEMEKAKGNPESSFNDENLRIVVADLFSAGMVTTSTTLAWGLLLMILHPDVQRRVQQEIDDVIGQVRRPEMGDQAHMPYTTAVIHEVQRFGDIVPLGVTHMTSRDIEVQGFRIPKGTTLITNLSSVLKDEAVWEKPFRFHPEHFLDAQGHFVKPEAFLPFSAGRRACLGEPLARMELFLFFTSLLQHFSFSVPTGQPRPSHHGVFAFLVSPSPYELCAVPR
In short: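 Human CYP2D6 (5 nM) with 30 uM Luciferin-ME EGE (at Km) in 100 mM KPO4, compound preincubated 10 min, then NADPH regeneration system for 60 min at room temperature. Luciferin read by luminescence; normalized to 1.43 uM quinidine.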

[11] = biological target: Cytochrome P450 2C19 (Homo sapiens) (UniProt P33261); experiment: qHTS Assay for Inhibitors and Substrates of Cytochrome P450 2C19 (AID 899; active = well fitted inhibition curve with a large enough effect; also: % is scaled to controls: 0 for no effect and ±100 for the full control effect; nearly all actives have a fitted effect of over 60% in size); conditions: recombinant CYP2C19, luciferin-H EGE luminescence; series mostly up to 11.4 µM
Sequence of Cytochrome P450 2C19 (Homo sapiens) (P33261 whole entry, looked up): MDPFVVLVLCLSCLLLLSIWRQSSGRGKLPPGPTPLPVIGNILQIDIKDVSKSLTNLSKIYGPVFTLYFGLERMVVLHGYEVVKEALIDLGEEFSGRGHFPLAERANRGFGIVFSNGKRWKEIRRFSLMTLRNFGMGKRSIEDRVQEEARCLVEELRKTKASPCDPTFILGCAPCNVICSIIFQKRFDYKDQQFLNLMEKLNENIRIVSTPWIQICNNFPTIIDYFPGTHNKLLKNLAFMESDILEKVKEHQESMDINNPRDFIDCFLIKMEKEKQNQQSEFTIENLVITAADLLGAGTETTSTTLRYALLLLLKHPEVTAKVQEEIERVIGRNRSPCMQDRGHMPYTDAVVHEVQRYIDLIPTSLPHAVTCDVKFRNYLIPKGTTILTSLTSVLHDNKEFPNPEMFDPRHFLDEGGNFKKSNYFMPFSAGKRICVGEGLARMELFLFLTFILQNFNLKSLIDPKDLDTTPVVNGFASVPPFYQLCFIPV
In short: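 5 nM human CYP2C19 with 10uM Luciferin-H EGE (at KM) in 50mM KPO4, compound preincubated 10 min at 37C, then NADPH regeneration for 60 min at 37C. Luciferin read by luminescence after detection reagent; normalized to 57uM ketoconazole as full inhibition.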

| Compound | Potency [1] [µM] | activity change, negative = inhibition [2] [%] | Potency [3] | activity change, negative = inhibition [4] [%] | activity, negative = inhibition [5] [%] | Potency [6] [µM] | Potency [7] [µM] | Potency [8] | Potency [9] | Potency [10] | activity change, negative = inhibition [3] | Potency [11] |
| --- | --- | --- | --- | --- | --- | --- | --- | --- | --- | --- | --- | --- |
| NCCCc1c(-c2ccccc2)nc(N)[nH]c1=O | > 11.4 | 0.759 | inactive | 4.17 | 9.18 | > 46 | > 9.22 | inactive | inactive | inactive |  |  |
| CC1=NCC[N@@+]1(CCc1ccccc1)Cc1ccccc1 | > 11.4 | -5.92 | inactive | -20.4 | 11.6 | > 46 | > 9.22 | inactive | inactive | 0.0501 µM (active) |  |  |
| O=C(O)[C@@H](c1ccccc1)[C@@H](C(=O)O)c1ccccc1 | > 11.4 | 3.89 |  | 6.48 | -0.514 | > 46 | > 9.22 | inactive | inactive | inactive | -12% [at 2.29 µM] |  |
| c1ccc2c(c1)nnn2CN1CCOCC1 | > 11.4 | 1.95 | inactive | -0.506 | -18.4 | > 46 | > 9.22 | inactive | inactive | inactive |  |  |
| O=C(O)NCC1CCCCC1 (tested in a mixture with another compound) | > 11.4 | 23.3 | inactive | 22.8 | -1.59 | > 46 | > 9.22 | inactive | inactive | 3.98 µM (active) |  |  |
| O=C(O)C1(C(=O)O)CCN(S(=O)(=O)c2ccccc2)CC1 | > 11.4 | -0.169 |  | 5.93 | 11.9 | > 46 | > 9.22 | inactive | inactive | inactive | 14% [at 2.29 µM] |  |
| Clc1cc2c(c(CSC3=NCN(CC4CC4)CN3)c1)OCOC2 | > 11.4 | 5.83 | 3.16 µM (active) | -19.2 | 0.512 | > 46 | > 9.22 | inactive | inactive | 0.199 µM (active) |  |  |
| O=C(O)c1nn(-c2ccccc2-c2n[nH]c(=O)[nH]c2=O)c(=O)[nH]c1=O | > 11.4 | 1.66 | inactive | 18.8 | 6.32 | > 46 | > 9.22 | inactive | inactive | inactive |  |  |
| Cc1cn([C@H]2C[C@H](O)[C@@H](COC(N)=O)O2)c(=O)[nH]c1=O | > 11.4 | 2.02 |  | 0.228 | 6.97 | > 46 | > 9.22 | inactive | inactive | inactive | -14.6% [at 2.29 µM] |  |
| c1ccc2c(CN3CCN(Cc4c[nH]c5ccccc45)CC3)c[nH]c2c1 | > 11.4 | -5.4 |  | 5.24 | 5.49 | > 46 | > 9.22 | inactive | inactive | 2.51 µM (active) | -18.1% [at 2.29 µM] |  |
| O[C@@H](COc1ccc(Cl)cc1Cl)CN1CCCC1 | > 11.4 | 7.86 | 5.01 µM (active) | 2.25 | 4.26 | > 46 | > 9.22 | inactive | inactive | 0.316 µM (active) |  |  |
| CC(C)NC1(C(N)=O)CCN(Cc2ccccc2)CC1 | > 11.4 | 0.245 |  | -10.3 | -5.76 | > 46 | > 9.22 | inactive | inactive | 0.631 µM (active) | 7.6% [at 2.29 µM] |  |
| NNC(=O)c1ccc[n+](CCc2ccccc2)c1 | > 11.4 | 11.3 | inactive | -4.8 | -0.167 | > 46 | > 9.22 | inactive | inactive | 2 µM (active) |  |  |
| COc1ccc(OC)c(-c2cc(C(=O)O)c3cc4ccccc4cc3n2)c1 | > 11.4 | 4.44 |  | 15.6 | 4.07 | > 46 | > 9.22 | inactive | inactive | 3.98 µM (active) | -21.4% [at 2.29 µM] |  |
| S=C(Nc1ccc2cn[nH]c2c1)Nc1ccc2cn[nH]c2c1 | > 11.4 | -15 | 0.126 µM (active) | 19.4 | 1.71 | > 46 | > 9.22 | inactive | inactive | 2 µM (active) |  |  |
| NS(=O)(=O)c1cc2c(cc1Cl)=NC(CCC(=O)O)=NS=2(=O)O | > 11.4 | -7.99 | inactive | 7.52 | 10.8 | > 46 | > 9.22 | inactive | inactive | inactive |  |  |
| C[N+](C)(N)CCC[N+](C)(C)N | > 11.4 | 6.06 | inactive | 24.5 | 8.44 | > 46 | > 9.22 | inactive | inactive | inactive |  | inactive |
| CCOC(=S)SCC(=O)O | > 11.4 | 3.32 | inactive | 9.65 | 16.6 | > 46 | > 9.22 | inactive | inactive | inactive |  |  |
| O=C(O)c1cc2ccccc2c(S(=O)(=O)O)c1O | > 11.4 | 2.94 | inactive | 7.56 | 3.56 | > 46 | > 9.22 | inactive | inactive | inactive |  |  |
| O=C(O)c1ccc(/C=N\N=C2c3ccccc3-c3ccccc32)cc1 | > 11.4 | -12.4 | 0.126 µM (active) | -25.2 | -6.87 | > 46 | > 9.22 | inactive | inactive | inactive |  |  |
| OCCN(CO)CO | > 11.4 | 6.19 | inactive | 13.5 | 7.15 | > 46 | > 9.22 | inactive | inactive | inactive |  |  |
| N/C(CC/C(N)=N/O)=N\O | > 11.4 | -3.76 | inactive | 7.17 | -0.993 | > 46 | > 9.22 | inactive | inactive | inactive |  |  |
| Nc1c(S(N)(=O)=O)cc(S(N)(=O)=O)cc1S(N)(=O)=O | > 11.4 | 2.78 | inactive | 7.97 | 1.94 | > 46 | > 9.22 | inactive | inactive |  |  | inactive |
| O=C(O)C/C(=C\c1ccco1)C(=O)O | > 11.4 | 8.65 |  | 9.1 | 7.2 | > 46 | > 9.22 | inactive | inactive |  | -11.8% [at 2.29 µM] | inactive |
| CC(CC(=O)O)(CC(=O)O)C(=O)O | > 11.4 | -0.949 | inactive | 18.4 | 9.05 | > 46 | > 9.22 | inactive | inactive | inactive |  | inactive |
| CN1CCc2[nH]nc(-c3n[nH]c4c3CN(C)CC4)c2C1 | > 11.4 | 3.96 | inactive | 4.1 | 2.92 | > 46 | > 9.22 | inactive | inactive |  |  | inactive |
| CN1CCc2nc(N)nc(-c3nc(N)nc4c3CN(C)CC4)c2C1 | > 11.4 | 1.73 |  | 7.63 | 4.69 | > 46 | > 9.22 | inactive | inactive |  | -3.9% [at 2.29 µM] | inactive |
